# Article PMC7862700, “An all-to-all approach to the identification of sequence-specific readers for epigenetic DNA modifications on cytosine”
# How the values were obtained:
# Test in all cases: DAPPL (digital affinity profiling via proximity ligation, sequencing); 10 mM Tris-HCl pH 7.5, 50 mM NaCl, 1 mM DTT, 4% glycerol, room temperature, 30 min; GST-TFs on glutathione beads, 16-mer random dsDNA library, 0.1% formaldehyde crosslink after washing; high values mean tight binding
# FLI1 = biological target: T1, FLI1 (Homo sapiens, UniProt Q01543 1-452); details: protein: recombinant; tags: N-terminal GST; dsDNA, one strand shown
# T1 sequence: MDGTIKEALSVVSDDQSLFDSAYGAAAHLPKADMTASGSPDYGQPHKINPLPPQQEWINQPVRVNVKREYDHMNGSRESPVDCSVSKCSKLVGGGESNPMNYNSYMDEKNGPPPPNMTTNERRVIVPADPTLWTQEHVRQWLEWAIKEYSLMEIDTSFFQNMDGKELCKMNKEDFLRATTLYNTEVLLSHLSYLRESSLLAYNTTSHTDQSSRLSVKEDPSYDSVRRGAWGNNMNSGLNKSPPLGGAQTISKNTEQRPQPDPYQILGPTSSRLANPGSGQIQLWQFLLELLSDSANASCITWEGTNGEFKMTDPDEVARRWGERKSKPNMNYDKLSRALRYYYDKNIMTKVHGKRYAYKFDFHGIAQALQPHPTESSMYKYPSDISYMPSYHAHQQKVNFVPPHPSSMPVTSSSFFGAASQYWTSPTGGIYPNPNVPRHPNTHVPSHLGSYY
# In short: (§1)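 The binding signal reported is, for every hexamer, its read frequency for a factor over its read frequency for the tag-only sample. Reads came from pools of yeast-expressed, GST-fused human transcription factors on glutathione beads, barcoded with DNA and mixed with that sample, which were incubated with 200 nmole of a random double-stranded 16-mer DNA library in Tris/NaCl/DTT/glycerol buffer at room temperature for 30 min. After washing, the pools were crosslinked with 0.1% formaldehyde, proximity-ligated with BsaI/T4 ligase for 1 h at 37 °C, PCR-amplified and sequenced on an Illumina NextSeq500.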
# ELK1 = biological target: T2, ELK1 (Homo sapiens, UniProt P19419 1-428); details: protein: recombinant; tags: N-terminal GST; dsDNA, one strand shown
# T2 sequence: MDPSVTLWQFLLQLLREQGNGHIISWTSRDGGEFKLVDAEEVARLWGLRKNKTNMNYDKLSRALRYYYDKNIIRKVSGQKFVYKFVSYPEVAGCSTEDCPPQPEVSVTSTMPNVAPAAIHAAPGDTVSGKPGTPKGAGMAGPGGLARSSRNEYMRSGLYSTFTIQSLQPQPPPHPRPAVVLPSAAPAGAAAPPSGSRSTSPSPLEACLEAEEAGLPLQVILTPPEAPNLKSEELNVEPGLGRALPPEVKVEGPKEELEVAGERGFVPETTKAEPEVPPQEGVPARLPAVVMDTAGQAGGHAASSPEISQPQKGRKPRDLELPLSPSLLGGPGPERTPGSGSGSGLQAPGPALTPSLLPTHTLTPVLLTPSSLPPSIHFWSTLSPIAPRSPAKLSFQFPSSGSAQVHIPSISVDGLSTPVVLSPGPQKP
# In short: as §1
# GABPA = biological target: T3, GABPA (Homo sapiens, UniProt Q06546 1-454); details: protein: recombinant; tags: N-terminal GST; dsDNA, one strand shown
# T3 sequence: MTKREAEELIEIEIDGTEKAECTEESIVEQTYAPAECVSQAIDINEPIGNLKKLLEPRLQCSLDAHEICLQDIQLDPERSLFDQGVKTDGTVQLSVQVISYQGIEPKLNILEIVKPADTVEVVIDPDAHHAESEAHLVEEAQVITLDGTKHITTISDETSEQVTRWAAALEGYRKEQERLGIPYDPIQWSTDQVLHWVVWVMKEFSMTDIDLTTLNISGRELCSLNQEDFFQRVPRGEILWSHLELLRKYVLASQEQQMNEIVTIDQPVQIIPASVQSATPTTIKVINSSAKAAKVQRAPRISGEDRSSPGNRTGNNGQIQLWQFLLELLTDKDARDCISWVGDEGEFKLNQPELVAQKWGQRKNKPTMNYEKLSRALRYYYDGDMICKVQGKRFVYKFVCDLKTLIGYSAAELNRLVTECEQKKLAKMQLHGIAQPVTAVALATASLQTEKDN
# In short: as §1
# ERG = biological target: T4, ERG (Homo sapiens, UniProt P11308 1-479); details: protein: recombinant; tags: N-terminal GST; dsDNA, one strand shown
# T4 sequence: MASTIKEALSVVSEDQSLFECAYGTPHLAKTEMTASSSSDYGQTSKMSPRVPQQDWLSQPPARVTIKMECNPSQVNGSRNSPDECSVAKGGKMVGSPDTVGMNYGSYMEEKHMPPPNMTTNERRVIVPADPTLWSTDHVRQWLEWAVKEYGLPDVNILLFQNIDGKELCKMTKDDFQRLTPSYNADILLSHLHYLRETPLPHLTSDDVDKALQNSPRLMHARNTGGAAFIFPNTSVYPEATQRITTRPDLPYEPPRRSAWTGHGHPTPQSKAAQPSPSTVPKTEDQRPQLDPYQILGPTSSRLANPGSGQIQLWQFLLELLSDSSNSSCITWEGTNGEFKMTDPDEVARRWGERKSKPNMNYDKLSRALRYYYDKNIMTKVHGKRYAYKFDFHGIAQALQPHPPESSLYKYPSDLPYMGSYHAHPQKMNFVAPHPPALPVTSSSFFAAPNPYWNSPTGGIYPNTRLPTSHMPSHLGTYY
# In short: as §1
# ELF1 = ELF1 (Homo sapiens, UniProt P32519 1-619); details: protein: recombinant; tags: N-terminal GST; dsDNA, one strand shown
# In short: as §1
# EHF = biological target: T5, EHF (Homo sapiens, UniProt Q9NZC4 1-300); details: protein: recombinant; tags: N-terminal GST; dsDNA, one strand shown
# T5 sequence: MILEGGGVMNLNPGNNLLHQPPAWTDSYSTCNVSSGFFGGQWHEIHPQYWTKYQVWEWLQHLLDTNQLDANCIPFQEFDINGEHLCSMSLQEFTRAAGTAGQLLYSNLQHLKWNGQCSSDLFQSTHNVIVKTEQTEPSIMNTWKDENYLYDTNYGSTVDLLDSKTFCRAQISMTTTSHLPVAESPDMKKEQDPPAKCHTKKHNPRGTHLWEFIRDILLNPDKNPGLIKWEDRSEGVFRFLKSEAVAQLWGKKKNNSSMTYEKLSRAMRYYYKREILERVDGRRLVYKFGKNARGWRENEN
# In short: as §1
# SPI1 = SPI1 (Homo sapiens, UniProt P17947 1-270); details: protein: recombinant; tags: N-terminal GST; dsDNA, one strand shown
# In short: as §1
# SPIB = SPIB (Homo sapiens, UniProt Q01892 1-262); details: protein: recombinant; tags: N-terminal GST; dsDNA, one strand shown
# In short: as §1
# ELK3 = biological target: T6, ELK3 (Homo sapiens, UniProt P41970 1-407); details: protein: recombinant; tags: N-terminal GST; dsDNA, one strand shown
# T6 sequence: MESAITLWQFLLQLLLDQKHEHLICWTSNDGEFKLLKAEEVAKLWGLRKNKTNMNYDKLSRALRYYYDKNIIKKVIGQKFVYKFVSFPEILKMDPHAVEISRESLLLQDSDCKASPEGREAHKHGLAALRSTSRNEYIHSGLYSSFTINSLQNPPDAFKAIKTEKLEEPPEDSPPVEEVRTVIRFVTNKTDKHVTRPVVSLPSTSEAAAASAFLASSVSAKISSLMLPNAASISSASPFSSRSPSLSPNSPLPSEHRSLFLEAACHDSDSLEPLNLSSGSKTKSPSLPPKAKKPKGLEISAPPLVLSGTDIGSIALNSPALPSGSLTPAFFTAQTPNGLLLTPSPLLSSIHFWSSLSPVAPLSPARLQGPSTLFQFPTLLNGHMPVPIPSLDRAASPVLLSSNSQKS
# In short: as §1
# FEV = biological target: T7, FEV (Homo sapiens, UniProt Q99581 1-238); details: protein: recombinant; tags: N-terminal GST; dsDNA, one strand shown
# T7 sequence: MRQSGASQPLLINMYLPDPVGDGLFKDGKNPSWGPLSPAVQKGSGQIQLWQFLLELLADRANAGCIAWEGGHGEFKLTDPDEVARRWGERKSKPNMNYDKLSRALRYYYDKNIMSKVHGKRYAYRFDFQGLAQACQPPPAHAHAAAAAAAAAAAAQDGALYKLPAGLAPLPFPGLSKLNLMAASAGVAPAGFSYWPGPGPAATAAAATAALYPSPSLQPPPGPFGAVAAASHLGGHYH
# In short: as §1
# ETV5 = ETV5 (Homo sapiens, UniProt P41161 1-510); details: protein: recombinant; tags: N-terminal GST; dsDNA, one strand shown
# In short: as §1
# HSF1 = HSF1 (Homo sapiens, UniProt Q00613 1-529); details: protein: recombinant; tags: N-terminal GST; chain copies: 3; dsDNA, one strand shown
# In short: as §1
# SPIC = biological target: T8, SPIC (Homo sapiens, UniProt Q8N5J4 1-248); details: protein: recombinant; tags: N-terminal GST; dsDNA, one strand shown
# T8 sequence: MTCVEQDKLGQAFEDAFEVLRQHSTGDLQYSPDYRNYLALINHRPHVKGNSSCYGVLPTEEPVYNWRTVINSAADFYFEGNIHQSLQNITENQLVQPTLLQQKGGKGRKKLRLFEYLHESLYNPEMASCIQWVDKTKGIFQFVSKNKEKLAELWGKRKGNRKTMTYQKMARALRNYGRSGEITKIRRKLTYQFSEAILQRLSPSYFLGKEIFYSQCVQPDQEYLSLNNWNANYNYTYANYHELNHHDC
# In short: as §1
# ELF4 = ELF4 (Homo sapiens, UniProt Q99607 1-663); details: protein: recombinant; tags: N-terminal GST; dsDNA, one strand shown
# In short: as §1
# ELK4 = biological target: T9, ELK4 (Homo sapiens, UniProt P28324-2 1-405); details: protein: recombinant; tags: N-terminal GST; dsDNA, one strand shown
# T9 sequence: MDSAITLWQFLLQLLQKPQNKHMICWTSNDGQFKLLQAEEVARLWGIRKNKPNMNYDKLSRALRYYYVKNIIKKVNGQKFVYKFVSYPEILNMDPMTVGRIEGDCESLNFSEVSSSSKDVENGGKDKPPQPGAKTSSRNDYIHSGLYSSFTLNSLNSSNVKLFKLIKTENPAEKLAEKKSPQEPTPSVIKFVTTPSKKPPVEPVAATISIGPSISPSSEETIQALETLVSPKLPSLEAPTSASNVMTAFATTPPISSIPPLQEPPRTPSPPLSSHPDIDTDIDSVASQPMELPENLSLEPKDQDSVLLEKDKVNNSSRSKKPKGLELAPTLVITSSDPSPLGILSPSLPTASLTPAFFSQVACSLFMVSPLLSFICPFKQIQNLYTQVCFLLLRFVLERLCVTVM
# In short: as §1
# ETV2 = biological target: T10, ETV2 (Homo sapiens, UniProt O00321 1-342); details: protein: recombinant; tags: N-terminal GST; dsDNA, one strand shown
# T10 sequence: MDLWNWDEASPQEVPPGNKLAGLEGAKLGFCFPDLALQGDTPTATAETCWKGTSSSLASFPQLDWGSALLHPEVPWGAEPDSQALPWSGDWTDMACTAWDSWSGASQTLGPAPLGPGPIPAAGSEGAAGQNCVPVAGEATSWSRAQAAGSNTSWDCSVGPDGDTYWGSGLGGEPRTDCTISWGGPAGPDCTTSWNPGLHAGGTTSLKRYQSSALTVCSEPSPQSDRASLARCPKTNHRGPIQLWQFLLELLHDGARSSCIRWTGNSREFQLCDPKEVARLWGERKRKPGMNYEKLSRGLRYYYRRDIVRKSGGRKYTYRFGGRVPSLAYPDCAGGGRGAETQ
# In short: as §1
# ELF3 = biological target: T11, ELF3 (Homo sapiens, UniProt P78545 1-371); details: protein: recombinant; tags: N-terminal GST; dsDNA, one strand shown
# T11 sequence: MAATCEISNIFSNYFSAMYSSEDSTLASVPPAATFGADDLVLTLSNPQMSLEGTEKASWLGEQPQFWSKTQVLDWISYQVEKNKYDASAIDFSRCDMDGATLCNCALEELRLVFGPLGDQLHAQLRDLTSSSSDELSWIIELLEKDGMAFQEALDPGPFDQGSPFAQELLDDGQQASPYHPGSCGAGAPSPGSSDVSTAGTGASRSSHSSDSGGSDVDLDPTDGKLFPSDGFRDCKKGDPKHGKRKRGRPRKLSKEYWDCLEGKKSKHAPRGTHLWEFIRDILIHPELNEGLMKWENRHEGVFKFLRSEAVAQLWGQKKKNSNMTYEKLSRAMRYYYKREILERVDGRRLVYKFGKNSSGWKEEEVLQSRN
# In short: as §1
# CRX = CRX (Homo sapiens, UniProt O43186 1-299); details: protein: recombinant; tags: N-terminal GST; dsDNA, one strand shown
# In short: as §1
# ETV1 = ETV1 (Homo sapiens, UniProt P50549 1-477); details: protein: recombinant; tags: N-terminal GST; dsDNA, one strand shown
# In short: as §1
# Chain of ELF4 (Q99607 whole entry): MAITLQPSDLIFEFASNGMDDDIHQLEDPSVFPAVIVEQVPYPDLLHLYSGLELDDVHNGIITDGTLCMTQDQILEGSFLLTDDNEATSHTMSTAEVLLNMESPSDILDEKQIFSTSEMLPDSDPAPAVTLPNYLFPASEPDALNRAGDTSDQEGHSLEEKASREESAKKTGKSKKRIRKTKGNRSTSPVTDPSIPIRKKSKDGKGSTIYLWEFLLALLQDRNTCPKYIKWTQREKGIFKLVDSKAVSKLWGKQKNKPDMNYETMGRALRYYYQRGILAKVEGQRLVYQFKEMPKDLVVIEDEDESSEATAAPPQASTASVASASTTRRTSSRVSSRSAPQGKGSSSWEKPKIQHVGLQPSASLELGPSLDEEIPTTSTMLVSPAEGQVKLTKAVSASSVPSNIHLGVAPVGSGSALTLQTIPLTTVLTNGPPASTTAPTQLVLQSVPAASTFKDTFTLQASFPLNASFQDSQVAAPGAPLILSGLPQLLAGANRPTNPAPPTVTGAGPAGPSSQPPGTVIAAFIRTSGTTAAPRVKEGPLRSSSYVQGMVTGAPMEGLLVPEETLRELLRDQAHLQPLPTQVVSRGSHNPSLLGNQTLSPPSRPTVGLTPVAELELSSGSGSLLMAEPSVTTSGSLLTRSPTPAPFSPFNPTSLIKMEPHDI
# Chain of ELF1 (P32519 whole entry): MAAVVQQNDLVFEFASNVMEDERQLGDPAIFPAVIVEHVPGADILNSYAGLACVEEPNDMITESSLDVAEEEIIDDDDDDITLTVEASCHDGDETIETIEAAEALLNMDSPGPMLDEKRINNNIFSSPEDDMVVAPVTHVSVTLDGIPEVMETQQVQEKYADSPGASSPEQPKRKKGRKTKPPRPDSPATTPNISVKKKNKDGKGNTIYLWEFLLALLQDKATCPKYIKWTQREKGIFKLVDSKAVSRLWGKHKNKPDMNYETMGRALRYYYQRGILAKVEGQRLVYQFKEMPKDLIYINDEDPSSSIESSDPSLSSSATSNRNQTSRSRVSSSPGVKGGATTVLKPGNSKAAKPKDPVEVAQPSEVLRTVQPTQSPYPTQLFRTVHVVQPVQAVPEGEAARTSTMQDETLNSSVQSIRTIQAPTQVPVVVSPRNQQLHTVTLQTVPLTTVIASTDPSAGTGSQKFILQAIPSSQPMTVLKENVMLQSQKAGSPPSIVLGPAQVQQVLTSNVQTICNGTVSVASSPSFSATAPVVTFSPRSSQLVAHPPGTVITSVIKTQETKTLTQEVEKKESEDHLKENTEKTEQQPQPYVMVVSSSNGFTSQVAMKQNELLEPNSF
# Chain of ETV5 (P41161 whole entry): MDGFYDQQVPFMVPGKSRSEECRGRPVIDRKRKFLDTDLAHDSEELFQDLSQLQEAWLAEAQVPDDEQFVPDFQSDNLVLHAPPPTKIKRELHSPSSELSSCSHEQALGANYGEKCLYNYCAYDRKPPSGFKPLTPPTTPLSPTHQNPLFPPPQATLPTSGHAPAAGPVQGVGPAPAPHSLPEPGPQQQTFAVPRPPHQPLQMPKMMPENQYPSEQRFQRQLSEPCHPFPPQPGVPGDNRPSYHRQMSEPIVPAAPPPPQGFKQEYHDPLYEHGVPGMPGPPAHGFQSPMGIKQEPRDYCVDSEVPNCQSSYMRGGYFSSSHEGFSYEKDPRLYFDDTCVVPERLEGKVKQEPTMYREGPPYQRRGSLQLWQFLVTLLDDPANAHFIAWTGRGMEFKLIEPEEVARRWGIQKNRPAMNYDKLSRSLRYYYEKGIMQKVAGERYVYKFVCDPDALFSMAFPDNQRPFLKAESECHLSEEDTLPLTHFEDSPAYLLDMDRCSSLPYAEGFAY
# Chain of ETV1 (P50549 whole entry): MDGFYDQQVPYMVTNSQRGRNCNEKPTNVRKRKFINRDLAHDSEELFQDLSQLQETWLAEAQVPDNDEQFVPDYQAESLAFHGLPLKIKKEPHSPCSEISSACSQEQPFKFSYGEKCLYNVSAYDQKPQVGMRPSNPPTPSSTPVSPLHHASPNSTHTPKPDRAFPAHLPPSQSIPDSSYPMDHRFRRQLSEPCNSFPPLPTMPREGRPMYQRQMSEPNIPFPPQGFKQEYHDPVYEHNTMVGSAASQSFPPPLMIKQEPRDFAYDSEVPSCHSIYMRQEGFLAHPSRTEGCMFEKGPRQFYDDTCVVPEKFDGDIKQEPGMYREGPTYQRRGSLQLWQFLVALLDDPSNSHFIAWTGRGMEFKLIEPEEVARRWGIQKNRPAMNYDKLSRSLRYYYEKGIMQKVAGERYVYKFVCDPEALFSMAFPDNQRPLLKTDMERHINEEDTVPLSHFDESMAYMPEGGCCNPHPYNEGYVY
# Chain of HSF1 (Q00613 whole entry): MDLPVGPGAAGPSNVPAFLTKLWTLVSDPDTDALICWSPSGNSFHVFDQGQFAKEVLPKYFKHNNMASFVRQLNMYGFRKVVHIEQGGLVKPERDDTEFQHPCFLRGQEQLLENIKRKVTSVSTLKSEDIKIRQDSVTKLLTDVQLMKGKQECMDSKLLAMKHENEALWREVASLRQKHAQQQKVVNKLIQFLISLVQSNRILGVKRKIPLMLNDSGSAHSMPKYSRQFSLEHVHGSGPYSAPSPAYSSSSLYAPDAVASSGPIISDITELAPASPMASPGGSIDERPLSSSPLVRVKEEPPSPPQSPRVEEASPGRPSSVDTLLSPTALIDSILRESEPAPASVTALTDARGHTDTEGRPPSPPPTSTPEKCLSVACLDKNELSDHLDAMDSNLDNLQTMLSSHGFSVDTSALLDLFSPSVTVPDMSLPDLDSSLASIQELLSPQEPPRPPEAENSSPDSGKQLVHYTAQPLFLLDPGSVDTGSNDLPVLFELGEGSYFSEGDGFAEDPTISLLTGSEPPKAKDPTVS
# Chain of CRX (O43186 whole entry): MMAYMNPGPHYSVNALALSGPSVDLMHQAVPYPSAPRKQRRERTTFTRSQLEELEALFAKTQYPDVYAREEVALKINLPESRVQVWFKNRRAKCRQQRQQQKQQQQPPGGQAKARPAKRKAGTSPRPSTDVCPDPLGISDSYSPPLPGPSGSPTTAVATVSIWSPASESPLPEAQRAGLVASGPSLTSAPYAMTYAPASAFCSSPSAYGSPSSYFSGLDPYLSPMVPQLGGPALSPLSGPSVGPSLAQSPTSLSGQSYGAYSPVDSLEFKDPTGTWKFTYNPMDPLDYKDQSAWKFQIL
# Chain of SPIB (Q01892 whole entry): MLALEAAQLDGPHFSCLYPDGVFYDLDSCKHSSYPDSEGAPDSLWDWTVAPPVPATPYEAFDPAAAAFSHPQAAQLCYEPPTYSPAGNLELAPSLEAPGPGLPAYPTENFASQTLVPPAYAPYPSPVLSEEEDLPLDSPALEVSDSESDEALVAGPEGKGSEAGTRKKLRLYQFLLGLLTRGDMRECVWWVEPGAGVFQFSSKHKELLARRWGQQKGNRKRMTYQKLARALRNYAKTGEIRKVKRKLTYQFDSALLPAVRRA
sequence,measurement,setting,value
TTCTGG,binding signal,FLI1,"1.36 fold enrichment (6-mer frequency, TF over GST control)"
same,binding signal,ELK1,"1.16 fold enrichment (6-mer frequency, TF over GST control)"
same,binding signal,GABPA,"1.32 fold enrichment (6-mer frequency, TF over GST control)"
same,binding signal,ERG,"1.31 fold enrichment (6-mer frequency, TF over GST control)"
same,binding signal,ELF1,"1.14 fold enrichment (6-mer frequency, TF over GST control)"
same,binding signal,EHF,"1.2 fold enrichment (6-mer frequency, TF over GST control)"
same,binding signal,SPI1,"1.24 fold enrichment (6-mer frequency, TF over GST control)"
same,binding signal,SPIB,"1.18 fold enrichment (6-mer frequency, TF over GST control)"
same,binding signal,ELK3,"1.48 fold enrichment (6-mer frequency, TF over GST control)"
same,binding signal,FEV,"1.19 fold enrichment (6-mer frequency, TF over GST control)"
same,binding signal,ETV5,"1.16 fold enrichment (6-mer frequency, TF over GST control)"
same,binding signal,HSF1,"4.45 fold enrichment (6-mer frequency, TF over GST control)"
same,binding signal,SPIC,"1.36 fold enrichment (6-mer frequency, TF over GST control)"
same,binding signal,ELF4,"1.29 fold enrichment (6-mer frequency, TF over GST control)"
same,binding signal,ELK4,"1.35 fold enrichment (6-mer frequency, TF over GST control)"
same,binding signal,ETV2,"1.42 fold enrichment (6-mer frequency, TF over GST control)"
same,binding signal,ELF3,"1.21 fold enrichment (6-mer frequency, TF over GST control)"
same,binding signal,CRX,"1.76 fold enrichment (6-mer frequency, TF over GST control)"
same,binding signal,ETV1,"1.21 fold enrichment (6-mer frequency, TF over GST control)"
